Measurements reported in PubChem BioAssay (NCATS).
Records with an inconclusive call do not appear. The source made the active and inactive calls. Unless noted, the call rests on the fitted dose curve; in most records, active means well fitted curve in the direction sought with a large enough effect; inconclusive means small, poorly fitted or top-dose-only effect, or another doubt; inactive means no such curve, though single readings can be large; an effect the other way counts as inactive or inconclusive.

Key:
[1] = molecular target: Cytochrome P450 1A2 (Homo sapiens) (UniProt P05177); test: p450-cyp1a2 (AID 410; calls by dose curve;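 further: -100% = full effect of reference inhibitor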)
Cytochrome P450 1A2 (Homo sapiens), sequence (P05177 whole entry, looked up): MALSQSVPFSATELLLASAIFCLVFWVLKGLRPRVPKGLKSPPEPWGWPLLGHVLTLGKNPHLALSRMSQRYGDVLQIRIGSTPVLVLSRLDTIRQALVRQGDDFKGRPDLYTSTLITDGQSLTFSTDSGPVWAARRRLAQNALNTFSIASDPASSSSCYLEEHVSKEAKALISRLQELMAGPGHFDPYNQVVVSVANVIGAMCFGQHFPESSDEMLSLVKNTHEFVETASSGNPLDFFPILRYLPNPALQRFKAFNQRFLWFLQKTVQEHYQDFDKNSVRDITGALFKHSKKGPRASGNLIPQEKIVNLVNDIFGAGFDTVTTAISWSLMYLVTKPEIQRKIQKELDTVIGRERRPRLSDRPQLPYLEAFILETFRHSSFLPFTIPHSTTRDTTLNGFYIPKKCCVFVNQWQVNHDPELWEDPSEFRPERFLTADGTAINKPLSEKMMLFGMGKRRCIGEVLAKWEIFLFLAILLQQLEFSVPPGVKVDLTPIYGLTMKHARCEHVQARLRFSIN
Outline: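 20nM CYP1A2 with 100uM Luciferin-ME (at Km) in 100mM KPO4; compound preincubated 10 min, NADPH regeneration added, 60 min at room temperature. Luciferin quantified by luminescence after detection reagent; normalized to 57 uM furafylline.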

[2] = NFAT Signaling Pathway (AID 444; active means well fitted curve in either direction with a large enough effect, not every such curve was filed as active;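 further: carbachol stimulus at about its EC50 of 1 µM final; on the % scale 0 is the no-effect control and ±100 the full control effect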); settings: Jurkat NFAT-bla M1, carbachol, beta-lactamase ratio, 5 h
Outline: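 Jurkat cells carrying an NFAT-driven β-lactamase reporter and co-transfected muscarinic M1 receptor were treated with compound plus carbachol (1 uM final, an EC50 level) for 5 h at 37 °C. CCF4 loading followed for 1 h at RT; 460/530 nm ratio gave %activity.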

[3] = molecular target: Glucocorticoid receptor (Homo sapiens) (UniProt P04150); test: GR-EFC Redistribution (AID 451; calls by dose curve; further: potency means the concentration at half of the fitted maximal effect); settings: CHO-K1 GR-EFC translocation, beta-gal luminescence, 2 h
Glucocorticoid receptor (Homo sapiens), sequence (P04150 whole entry, looked up, the tested form may be a part): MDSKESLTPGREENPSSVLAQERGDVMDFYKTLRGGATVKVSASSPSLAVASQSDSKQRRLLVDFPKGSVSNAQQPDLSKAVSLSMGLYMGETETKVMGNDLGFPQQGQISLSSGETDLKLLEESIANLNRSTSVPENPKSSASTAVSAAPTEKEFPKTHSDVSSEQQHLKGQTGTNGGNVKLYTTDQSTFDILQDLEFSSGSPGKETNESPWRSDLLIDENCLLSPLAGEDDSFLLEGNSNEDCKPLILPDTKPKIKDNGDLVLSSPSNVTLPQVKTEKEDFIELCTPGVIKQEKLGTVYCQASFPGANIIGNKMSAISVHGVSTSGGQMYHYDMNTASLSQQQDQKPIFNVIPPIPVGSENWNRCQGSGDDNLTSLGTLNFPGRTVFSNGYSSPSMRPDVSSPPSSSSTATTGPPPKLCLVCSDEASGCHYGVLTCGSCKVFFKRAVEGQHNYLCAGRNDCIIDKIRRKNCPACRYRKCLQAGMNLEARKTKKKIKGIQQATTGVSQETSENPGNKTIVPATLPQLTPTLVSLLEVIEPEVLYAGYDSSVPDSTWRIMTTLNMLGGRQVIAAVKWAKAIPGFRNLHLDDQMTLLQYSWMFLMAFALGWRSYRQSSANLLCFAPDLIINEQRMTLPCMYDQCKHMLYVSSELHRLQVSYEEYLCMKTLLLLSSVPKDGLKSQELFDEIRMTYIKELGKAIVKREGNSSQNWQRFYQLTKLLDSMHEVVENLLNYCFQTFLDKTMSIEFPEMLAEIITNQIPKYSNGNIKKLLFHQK
Outline: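 CHO-K1 cells stably expressing nuclear-localized β-gal enzyme acceptor and GR fused C-terminally to the enzyme donor fragment; ligand-driven nuclear translocation restores β-gal by complementation. Compounds titrated up to 46 uM final, 2 h at 37 °C; luminescence read.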

[4] = molecular target: Mitogen-activated protein kinase 10 (Mus musculus) (UniProt Q61831); test: JNK3 AlphaScreen Assay (AID 530; active means well fitted curve in either direction with a large enough effect, not every such curve was filed as active;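 further: kinase came from lysate of stimulated human HepG2 cells; signal reports phosphorylation of biotinylated GST-cJun 1-79 at Ser73 with 10 µM ATP; on the % scale 0 is the no-effect control and ±100 the full control effect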)
Outline: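 Inhibitors reduce antibody binding to phosphorylated biotin-cJun, lowering AlphaScreen luminescence. Lysates from HepG2 cells pre-activated by IL-1beta plus TNF-alpha supplied JNK3; compounds were titrated.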

[5] = molecular target: 3',5'-cyclic-AMP phosphodiesterase 4B (Homo sapiens) (UniProt Q07343); test: qHTS Assay for Inhibitors of PDE-IV (AID 607; active means well fitted activation curve with a large enough effect in the main read-out, with a control signal flat, not every such curve was filed as active; further: % of control where 0% means no effect)
3',5'-cyclic-AMP phosphodiesterase 4B (Homo sapiens), sequence (Q07343 whole entry, looked up): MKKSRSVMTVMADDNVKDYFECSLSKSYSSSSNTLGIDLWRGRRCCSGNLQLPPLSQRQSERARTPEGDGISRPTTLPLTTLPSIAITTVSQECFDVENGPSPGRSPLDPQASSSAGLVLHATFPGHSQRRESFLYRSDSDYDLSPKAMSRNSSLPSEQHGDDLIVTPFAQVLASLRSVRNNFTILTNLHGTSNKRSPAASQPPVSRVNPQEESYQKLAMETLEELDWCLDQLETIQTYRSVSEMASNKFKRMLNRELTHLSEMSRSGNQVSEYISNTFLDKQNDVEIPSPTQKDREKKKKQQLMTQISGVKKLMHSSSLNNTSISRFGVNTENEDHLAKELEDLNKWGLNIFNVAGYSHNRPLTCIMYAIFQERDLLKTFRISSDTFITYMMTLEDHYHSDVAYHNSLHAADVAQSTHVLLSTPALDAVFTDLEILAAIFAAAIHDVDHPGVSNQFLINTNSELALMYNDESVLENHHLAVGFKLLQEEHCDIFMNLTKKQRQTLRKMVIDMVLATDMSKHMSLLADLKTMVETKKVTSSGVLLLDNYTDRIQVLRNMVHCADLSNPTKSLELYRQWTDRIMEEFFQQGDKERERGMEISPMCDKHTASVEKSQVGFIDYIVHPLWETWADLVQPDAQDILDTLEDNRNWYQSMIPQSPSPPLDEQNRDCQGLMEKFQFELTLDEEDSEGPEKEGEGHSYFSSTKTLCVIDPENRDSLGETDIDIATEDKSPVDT
Outline: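 ACTOne HEK293 cells carry a modified cAMP-gated CNG channel and express endogenous PDE4; plated 1000 cells/well, compounds up to 22.9 uM final. Membrane-potential dye fluorescence (ex 535/em 590) was read; parental cells received 10 uM forskolin + 100 uM RO 20-1724.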

[6] = molecular target: Guanine nucleotide-binding protein G(i) subunit alpha-1 (Homo sapiens) (UniProt P63096); test: qHTS Assay for Inhibitors of RGS12 GoLoco Motif Activity (Green Fluorophore) (AID 879);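 further: 0% = labeled peptide with Gαi1 and full inhibition = labeled peptide alone without protein; negative values mean loss of peptide binding seen as reduced polarization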
Guanine nucleotide-binding protein G(i) subunit alpha-1 (Homo sapiens), sequence (P63096 whole entry, looked up): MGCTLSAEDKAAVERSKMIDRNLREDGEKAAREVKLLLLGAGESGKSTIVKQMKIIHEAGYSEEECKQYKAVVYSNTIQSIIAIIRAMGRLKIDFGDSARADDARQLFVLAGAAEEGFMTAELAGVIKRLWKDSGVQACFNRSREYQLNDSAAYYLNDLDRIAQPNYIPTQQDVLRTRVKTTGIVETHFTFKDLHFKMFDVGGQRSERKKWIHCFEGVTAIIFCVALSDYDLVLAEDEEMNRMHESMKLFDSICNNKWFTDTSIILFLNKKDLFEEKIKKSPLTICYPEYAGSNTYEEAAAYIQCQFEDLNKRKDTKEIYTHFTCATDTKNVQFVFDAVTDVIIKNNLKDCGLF
Outline: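 Fluorescence polarization assay: 50 nM Gαi1 with 10 nM FITC-labeled RGS12 GoLoco peptide in 10 mM Tris pH 7.5, 150 mM NaCl, 0.1 mM GDP, 0.05% NP40, 10 min at room temperature with compound.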

[7] = molecular target: Cytochrome P450 3A4 (Homo sapiens) (UniProt P08684); test: qHTS Assay for Activators of Cytochrome P450 3A4 (AID 885); further: nearly all actives have a fitted effect of over 65% in size
Cytochrome P450 3A4 (Homo sapiens), sequence (P08684 whole entry, looked up): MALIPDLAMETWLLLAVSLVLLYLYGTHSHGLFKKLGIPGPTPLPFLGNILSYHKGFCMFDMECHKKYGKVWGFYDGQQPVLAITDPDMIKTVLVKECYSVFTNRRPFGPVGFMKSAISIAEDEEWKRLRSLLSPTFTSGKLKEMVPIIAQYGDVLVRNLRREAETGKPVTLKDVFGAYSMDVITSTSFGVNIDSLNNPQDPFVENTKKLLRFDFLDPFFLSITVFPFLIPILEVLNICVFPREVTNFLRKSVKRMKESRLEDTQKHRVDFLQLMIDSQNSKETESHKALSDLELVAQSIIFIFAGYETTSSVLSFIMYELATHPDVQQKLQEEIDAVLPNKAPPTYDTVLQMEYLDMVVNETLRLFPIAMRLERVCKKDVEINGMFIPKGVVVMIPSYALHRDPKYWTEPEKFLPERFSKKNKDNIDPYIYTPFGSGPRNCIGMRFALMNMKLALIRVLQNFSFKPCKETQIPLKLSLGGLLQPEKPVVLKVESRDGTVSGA
Outline: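 20nM CYP3A4 + 25uM Luciferin-PPXE (=KM), 200mM KPO4; cpd 10 min RT; NADPH regen, 60 min RT; stop w/ detection buffer, 20 min; luminescence. Normalized to 57 uM ketoconazole.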

[8] = qHTS Assay for Identification of Small Molecule Antagonists for NFkB Signaling Pathway (AID 895; active means well fitted inhibition curve with a large enough effect in the signal ratio, with a control signal flat, not every such curve was filed as active; the % refers to the signal ratio; further: on the % scale 0 is the no-effect control and ±100 the full control effect)
Outline: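 NFkB-bla ME-180 cervical carcinoma cells with beta-lactamase reporter under NFkB response element; compounds added, then TNF alpha at 10 pM final (EC50), 5 h at 37 C. LiveBLAzer substrate 2 h, room temperature; emission 460/530 nm at 405 nm excitation.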

[9] = qHTS Assay for Identification of Small Molecule Agonists for Hypoxia Response Element Signaling Pathway (AID 914; active means well fitted activation curve with a large enough effect in the signal ratio, with a control signal flat, not every such curve was filed as active; the % refers to the signal ratio; further: % of control where 0% means no effect); settings: ME-180 (cervical carcinoma) HRE-bla reporter, beta-lactamase ratio, CoCl2, 17 h; activation: stronger effect = higher value
Outline: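 A beta-lactamase reporter under hypoxia response element control in ME-180 cells served as the system. Compound titrations plus EC50 CoCl2 ran 17 h at 37 degrees Celsius; AC50 values were fitted from %Activity.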

[10] = qHTS Assay for Identification of Small Molecule Antagonists for Thrombopoietin (TPO) Signaling Pathway (AID 918); settings: TPO-dependent cell signaling reporter, antagonist mode; further: potency means the concentration at half of the fitted maximal effect; nearly all actives have a fitted effect of over 60% in size
Outline: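 Murine Ba/F3 cells expressing human TPO receptor and a Glycoprotein IIb promoter-luciferase reporter, IL-3-starved overnight, treated with compound plus TPO at EC50 (26 pM final). After 24 h at 37 C, luminescence read to detect inhibitors.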

[11] = molecular target: Muscarinic acetylcholine receptor M1 (Rattus norvegicus) (UniProt P08482); test: qHTS Assay for Antagonists of Acetylcholine Muscarinic M1 Receptor: Measurement of IP-One Response (AID 944); further: nearly all actives have a fitted effect of over 75% in size
Muscarinic acetylcholine receptor M1 (Rattus norvegicus), sequence (P08482 whole entry, looked up): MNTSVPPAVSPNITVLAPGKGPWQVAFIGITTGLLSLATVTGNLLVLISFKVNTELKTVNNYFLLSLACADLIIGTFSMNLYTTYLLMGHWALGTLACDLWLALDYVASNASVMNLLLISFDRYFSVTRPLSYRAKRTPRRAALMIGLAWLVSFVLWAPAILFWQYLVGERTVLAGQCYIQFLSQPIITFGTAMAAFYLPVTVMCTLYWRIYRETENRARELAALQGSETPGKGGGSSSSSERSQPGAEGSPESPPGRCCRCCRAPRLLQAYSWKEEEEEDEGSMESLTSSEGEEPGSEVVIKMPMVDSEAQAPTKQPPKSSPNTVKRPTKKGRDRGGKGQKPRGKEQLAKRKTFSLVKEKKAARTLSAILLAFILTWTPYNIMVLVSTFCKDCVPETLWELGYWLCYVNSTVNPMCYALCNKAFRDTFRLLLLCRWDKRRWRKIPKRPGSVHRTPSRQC
Outline: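 CHO cells stably expressing rat M1, pretreated 10 min with compound, then stimulated 30 min with carbachol at EC80 (200 nM) in LiCl-containing buffer pH 7.4; IP1 accumulation read by HTRF competition (665/620 nm).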

[12] = molecular target: Pyruvate kinase (Leishmania mexicana) (UniProt Q27686); test: qHTS Validation Assay for Inhibitors of Leishmania Mexicana Pyruvate Kinase (AID 945);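 further: 0% = DMSO only neutral control wells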
Outline: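 Compounds are tested as eight-point concentration series. Reactions contain 0.2 nM LmPYK E451W, 0.5 mM PEP, 0.1 mM ADP, 7 mM MgCl2 and 50 mM KCl at pH 7.2, run 1 h at room temperature, then read by PKLight luminescence.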

[13] = molecular target: Alpha-galactosidase (Coffea arabica) (UniProt Q42656); test: Counterscreen for Glucocerebrosidase Inhibitors: qHTS Assay for Coffee Bean alpha-Galactosidase at pH 4.5 (AID 957);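 further: plate controls were enzyme alone for no effect and no enzyme for full effect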
Alpha-galactosidase (Coffea arabica), sequence (Q42656 whole entry, looked up): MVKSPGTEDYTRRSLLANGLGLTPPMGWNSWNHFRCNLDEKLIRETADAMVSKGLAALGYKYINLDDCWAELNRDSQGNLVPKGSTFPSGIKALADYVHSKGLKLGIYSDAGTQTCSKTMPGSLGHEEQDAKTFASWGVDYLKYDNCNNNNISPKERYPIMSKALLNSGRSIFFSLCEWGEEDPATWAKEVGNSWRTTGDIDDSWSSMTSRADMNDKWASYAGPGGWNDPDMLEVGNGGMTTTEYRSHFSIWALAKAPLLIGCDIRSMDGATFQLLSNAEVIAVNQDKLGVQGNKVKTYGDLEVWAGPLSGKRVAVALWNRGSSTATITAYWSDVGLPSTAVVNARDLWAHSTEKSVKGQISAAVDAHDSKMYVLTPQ
Outline: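 Coffee bean enzyme (2 nM) with 80 uM 4-methylumbelliferyl alpha-D-galactopyranoside in 50 mM citric acid, 0.005% Tween-20, pH 4.5, 20 min at room temperature; compounds 0.7 nM–77 uM. Stopped at pH 10, fluorescence 365/440 nm; AC50 from Hill fits.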

[14] = molecular target: Alpha-galactosidase A (Homo sapiens) (UniProt P06280); test: Counterscreen for Glucocerebrosidase Inhibitors: qHTS Assay for Human alpha-Galactosidase at pH 4.5 (AID 992); further: 0% is about no effect
Outline: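 Enzyme at 2 nM final was combined with compound (0.7 nM to 77 uM) and 80 uM 4-methylumbelliferyl alpha-D-galactopyranoside in 50 mM citric acid, 0.005% Tween-20, pH 4.5. After 20 min at room temperature, fluorescence was read (Ex 365/Em 440 nm); AC50 came from Hill fits.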

[15] = molecular target: Alpha-galactosidase (Coffea arabica) (UniProt Q42656); test: Counterscreen for Glucocerebrosidase Inhibitors: qHTS Assay for Coffee Bean alpha-Galactosidase at pH 5.9 (AID 998);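 further: plate controls were uninhibited enzyme for no effect and no-enzyme basal signal for full effect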
Outline: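 Green coffee bean enzyme (2 nM final) was incubated with compounds (0.7 nM–77 uM) and 4-methylumbelliferyl alpha-D-galactopyranoside (80 uM) in citrate buffer pH 5.9, 20 min at room temperature. High-pH stop; fluorescence 365/440 nm; AC50 from Hill fits.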

[16] = qHTS Assay for Lipid Storage Modulators (AID 1519; calls by dose curve); settings: Drosophila S3 cells, BODIPY lipid droplet/cell ratio, laser cytometry, cells loaded with oleic acid
Outline: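 Cells seeded at 5,000 per well were treated with compounds over a concentration series and loaded with oleic acid (400 uM, as added). Lipid droplet fluorescence (488 nm excitation, 500-530 nm channel) was read by laser-scanning cytometry and normalized to 20 uM Triacsin C.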

[17] = molecular target: Ubiquitin carboxyl-terminal hydrolase 1 (Homo sapiens) (UniProt O94782); test: Inhibitors of USP1/UAF1: Pilot qHTS (AID 504865);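 further: rhodamine fluorescence freed from ubiquitin-rhodamine substrate followed over time; top concentration of the series differs between compounds; on the % scale 0 is the no-effect control and ±100 the full control effect; nearly all actives have a fitted effect of over 35% in size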
Ubiquitin carboxyl-terminal hydrolase 1 (Homo sapiens), sequence (O94782 whole entry, looked up): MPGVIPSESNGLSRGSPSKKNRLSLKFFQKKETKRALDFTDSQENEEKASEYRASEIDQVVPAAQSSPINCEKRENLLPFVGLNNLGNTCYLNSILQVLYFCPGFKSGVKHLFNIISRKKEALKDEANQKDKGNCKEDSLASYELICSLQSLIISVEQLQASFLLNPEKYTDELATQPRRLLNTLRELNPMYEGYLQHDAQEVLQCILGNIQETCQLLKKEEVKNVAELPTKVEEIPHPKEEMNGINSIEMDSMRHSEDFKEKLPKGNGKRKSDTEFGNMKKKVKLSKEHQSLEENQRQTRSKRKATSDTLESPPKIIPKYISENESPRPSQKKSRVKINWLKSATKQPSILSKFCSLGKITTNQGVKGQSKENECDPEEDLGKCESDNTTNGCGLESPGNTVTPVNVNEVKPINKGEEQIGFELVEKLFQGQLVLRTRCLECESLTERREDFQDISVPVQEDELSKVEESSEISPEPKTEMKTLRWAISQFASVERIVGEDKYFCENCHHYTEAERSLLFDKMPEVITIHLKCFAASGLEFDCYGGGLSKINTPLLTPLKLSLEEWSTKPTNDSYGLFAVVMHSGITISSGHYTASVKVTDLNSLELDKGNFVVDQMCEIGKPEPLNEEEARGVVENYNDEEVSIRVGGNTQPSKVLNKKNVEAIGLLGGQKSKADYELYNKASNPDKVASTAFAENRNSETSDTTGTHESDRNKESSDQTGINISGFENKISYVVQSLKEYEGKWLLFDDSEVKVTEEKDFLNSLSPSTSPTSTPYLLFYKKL
Outline: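 1nM USP1/UAF1 + cpd, 15 min RT; start w/ Ub-Rho 150nM final; kinetic FL 480/540 nm, 6 reads q60 s. Buffer 50mM HEPES pH 7.8, 0.5mM EDTA, 1mM TCEP, 0.01% Tween-20, 0.1 mg/ml BSA.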

[18] = molecular target: DNA dC->dU-editing enzyme APOBEC-3G (Homo sapiens) (UniProt Q9HC16); test: qHTS for inhibitors of Vif-A3G interactions: Validation (AID 588379); further: 0% is about no effect
DNA dC->dU-editing enzyme APOBEC-3G (Homo sapiens), sequence (Q9HC16 whole entry, looked up): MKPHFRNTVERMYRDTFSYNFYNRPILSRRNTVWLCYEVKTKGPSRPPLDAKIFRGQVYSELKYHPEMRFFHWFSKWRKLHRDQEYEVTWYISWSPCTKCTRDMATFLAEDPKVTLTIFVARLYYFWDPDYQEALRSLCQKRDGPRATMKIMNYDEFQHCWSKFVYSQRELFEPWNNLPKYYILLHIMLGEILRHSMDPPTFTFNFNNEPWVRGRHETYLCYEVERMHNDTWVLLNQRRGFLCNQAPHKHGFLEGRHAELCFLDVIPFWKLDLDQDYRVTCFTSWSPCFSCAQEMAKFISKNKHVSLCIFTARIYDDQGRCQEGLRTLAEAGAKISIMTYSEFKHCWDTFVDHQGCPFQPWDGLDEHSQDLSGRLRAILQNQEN
Outline: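 HeLa cells stably expressing Vif and A3G-eYFP, 700 cells/well, incubated overnight at 37 deg C, then exposed to compound overnight at 37 deg C. Inhibition of Vif-mediated degradation read as increased yellow fluorescence (Ex 488/Em 500-530) by laser-scanning cytometry.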

[19] = tested on: Zika virus NS2B-NS3 protease; test: Primary screen GU AMC qHTS for Zika virus inhibitors (AID 1347154);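 further: 0% = no-inhibitor control and -100% = no-enzyme control; nearly all actives have a fitted effect of over 70% in size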
Outline: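 Unlinked Zika NS2B hydrophilic domain/NS3 protease domain noncovalent complex (25 nM final) in 10 mM Tris-HCl pH 8.0, 0.01% Tween 20, with AMC peptide substrate. Fluorescence (ex 340, em 450 nm) change over 15 min, room temperature; percent inhibition fitted to 4-parameter Hill equation.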

[20] = Primary qHTS for small molecule stabilizers of the endoplasmic reticulum resident proteome: Secreted ER Calcium Modulated Protein (SERCaMP) assay (AID 1508630); further: on the % scale 0 is the no-effect control and ±100 the full control effect
Outline: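 GLuc-SERCaMP-expressing SH-SY5Y cells, pretreated 16 h with compound, are challenged with thapsigargin to empty ER calcium stores; after 4 h, coelenterazine is added directly to the medium and luminescence is imaged.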

[21] = molecular target: Glucocorticoid receptor (Homo sapiens) (UniProt P04150); test: GR-GFP Redistribution (AID 450;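 active means compounds whose dose series gives a full or clear partial fitted curve of increased nuclear translocation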; further: potency means the concentration at half of the fitted maximal effect); settings: U2OS GR-GFP nuclear translocation, laser cytometry, 2 h
[22] = qHTS Assay for Identification of Small Molecule Agonists for Thrombopoietin (TPO) Signaling Pathway (AID 917); further: on the % scale 0 is the no-effect control and ±100 the full control effect
Outline: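 Activators of TPO signaling were sought in murine Ba/F3 cells transfected with the human receptor, using a luciferase gene driven by the Glycoprotein IIb promoter; 24-hr compound exposure at 37 C alongside 26 pM TPO, in IL-3-free medium.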

[23] = molecular target: Muscarinic acetylcholine receptor M1 (Rattus norvegicus) (UniProt P08482); test: qHTS Assay for Antagonists of Acetylcholine Muscarinic M1 Receptor: Kinetic Measurement of Intracellular Calcium Response (AID 943); further: nearly all actives have a fitted effect of over 75% in size
Outline: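 CHO cells expressing rat M1 receptor, Fluo-4 loaded, preincubated 10 min with compound, then stimulated with EC80 carbachol (100 nM final). Kinetic calcium fluorescence over 4 min; response taken as peak over basal signal.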

[24] = measured here: cell count channel max response
[25] = measured here: lipid channel max response

C=CCN1CC[C@@]23c4c5ccc(O)c4O[C@H]2/C(=N\N=C2/CC[C@@]4(O)[C@H]6Cc7ccc(O)c8c7[C@@]4(CCN6CC=C)[C@@H]2O8)CC[C@]3(O)[C@@H]1C5
11.9%: max response [16, 25]
active: Potency [10] 12.6 µM
inactive: Potency [1] | activity change, negative = inhibition ([2]; at 38 µM (top of the series)) -21.2% | Potency [3] > 46 µM | outcome [4] | Potency [5] | outcome [6] | Potency [7] | Potency [8] | activation [9] 0.657% | Potency [11] | outcome [12] | outcome [13] | outcome [14] | outcome [15] | activity change, negative = inhibition ([16]; at 57.5 µM (top of the series)) 1.28% | Potency [17] | Potency [18] | Potency [19] | Potency [20]
10.9%: max response [16, 24]

c1cncc(C2=NCCC2)c1
-18.1%: max response [16, 24] | max response [16, 25]
inactive: activity change, negative = inhibition ([2]; at 17.2 µM (top of the series)) -0.876% | Potency [3] > 20.6 µM | outcome [4] | Potency [5] | activity change, negative = inhibition ([16]; at 25.7 µM (top of the series)) -0.221% | Potency [17] | Potency [19] | Potency [20]

CC1=C2CC3C(CC=C4C[C@@H](O)CC[C@@]43C)[C@@H]2CC[C@]12O[C@@H]1C[C@H](C)CN[C@H]1[C@H]2C (stereo partly specified)
inactive: Potency [19] | Potency [20]

Cc1o[nH]c(=O)c1C[C@@H](N)C(=O)O
0.175%: max response [16, 25]
-0.22%: max response [16, 24]
inactive: Potency [1] | Potency [21] > 46 µM | Potency [3] > 46 µM | outcome [4] | Potency [5] | activity change, negative = inhibition ([16]; at 57.5 µM (top of the series)) -2.31% | Potency [18] | Potency [19] | Potency [20]

N[C@H](CCP(=O)(O)O)C(=O)O
21.4%: max response [16, 25]
21.6%: max response [16, 24]
inactive: activity change, negative = inhibition ([2]; at 38 µM (top of the series)) 13.5% | Potency [21] > 46 µM | Potency [3] > 46 µM | outcome [4] | Potency [5] | outcome [6] | Potency [8] | outcome [22] | Potency [23] | Potency [11] | outcome [12] | outcome [13] | outcome [14] | outcome [15] | activity change, negative = inhibition ([16]; at 57.5 µM (top of the series)) 2.56% | Potency [17] | Potency [18] | Potency [19] | Potency [20]
